Source: PubChem
Compounds with a hit are over-represented: about 0.71% of the library has one in this group of screens.
USP1-UAF1 inh: USP1/UAF1 (human) deubiquitinase inhibition; O94782; recombinant USP1/UAF1, Ub-Rhodamine cleavage fluorescence; Potency, µM (highest dose often 57.1 µM), for inactives: top-dose activity change, negative = inhibition, hits mostly inhibitors; 390,000 compounds, 0.23% hits; further: potency means the concentration at half of the fitted maximal effect; nearly all actives have a fitted effect of over 60% in size
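In this screen, compounds sit with the deubiquitinase complex (1nM) for 15 min at room temperature before Ub-Rho is added at 150nM final. Fluorescence rise is then followed for 6 reads every 60 seconds.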
USP2a inh: blocks human ubiquitin-specific protease USP2a; USP2 core, Ub-CHOP2 coupled fluorogenic reporter, 485/531; 330,000 compounds, 0.01% hits; O75604; Potency, µM (doses to about 38.3 µM), inactives show at the top dose activity change, negative = inhibition, actives largely listed as inhibitors;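 further: potency means the concentration at half of the fitted maximal effect; plate controls were DMSO wells for no effect and full inhibition by NEM control for full effect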
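USP2 core (10nM final) preincubated 30min RT with compound in 20mM Tris-HCl pH 8.0, 2mM CaCl2, 2mM beta-mercaptoethanol, 0.05% CHAPS; 25nM Ub-CHOP2 plus 25nM reporter substrate added, fluorescence (Ex485/Em531) read after 60min.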
Coupling enz: inhibits coupling enzyme system, counter-screen for aldolase hits; coupling enzyme system counterscreen, AmpLite Red fluorescence; activity change, negative = inhibition, % at 58.2 µM, hits read low; 290,000 compounds, 0.67% hits; AID 2472; in the data active means activity change below about -30%
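Final compound at 57.5 uM, incubated 10 min at RT with coupling enzyme reagent (glyceraldehyde-3-phosphate), then 20 min with substrate and AmpLite Red detection. Fluorescence read at 525/598 nm; tests interference with the coupling assay, not aldolase inhibition.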
PI4K2A inh: PI4K2A (human) kinase inhibition; Q9BTU6; 420,000 compounds, 0.13% hits; activity change, negative = inhibition, % at 76.9 µM; purified PI4K2A, ADP-Glo luminescence, 1 h; active compounds read low; in the data active means activity change below about -50%; inconclusive means mostly about -30% to -49%;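 further: -100% = wells without enzyme as full effect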
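In this quantitative HTS, ADP production by PI4K2A was quantified luminescently after 1 h at ambient temperature; 100 microM adenosine served as plate-quality control.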
Eya2 inh: Eya2 (human) phosphatase inhibition. O00167. recombinant Eya2, OMFP fluorescence dephosphorylation (OMFP is methylfluorescein phosphate). Potency, µM (top dose mostly 76.9 µM), without a hit: top-dose activity, negative = inhibition, usual class: inhibitors. 330,000 compounds, 0.006% hits. AID 488837; further: potency means the concentration at half of the fitted maximal effect
Target sequence (O00167 whole entry, looked up): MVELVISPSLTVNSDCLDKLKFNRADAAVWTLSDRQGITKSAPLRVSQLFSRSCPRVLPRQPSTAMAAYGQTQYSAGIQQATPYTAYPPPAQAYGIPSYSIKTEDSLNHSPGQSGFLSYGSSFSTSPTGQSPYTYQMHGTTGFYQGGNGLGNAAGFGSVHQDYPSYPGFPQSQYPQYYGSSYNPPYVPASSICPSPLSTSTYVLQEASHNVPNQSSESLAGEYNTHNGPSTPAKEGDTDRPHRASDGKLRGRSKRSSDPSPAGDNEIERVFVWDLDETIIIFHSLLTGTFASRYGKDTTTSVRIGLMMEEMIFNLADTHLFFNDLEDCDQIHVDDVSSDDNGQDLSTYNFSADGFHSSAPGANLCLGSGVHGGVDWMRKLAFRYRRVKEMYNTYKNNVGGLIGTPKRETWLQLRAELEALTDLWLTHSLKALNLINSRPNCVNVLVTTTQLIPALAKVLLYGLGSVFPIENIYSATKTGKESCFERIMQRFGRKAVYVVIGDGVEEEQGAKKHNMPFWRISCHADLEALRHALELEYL
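Eya2 protein (added as 0.2 uM solution) was preincubated with compound for 10 min at ambient temperature in 50 mM HEPES pH 7.5, 50 mM NaCl, 5 uM MgCl2, 0.05% BSA, 1 mM DTT. OMFP (added at 50 uM) then reacted 10 min; fluorescence read at 485/525 nm.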
GALK inh: blocks human galactokinase activity | Purified GALK, Kinase-Glo residual ATP luminescence | P51570 | Potency, µM (titrated, usually from 57.5 µM), for inactives: top-dose activity change, negative = inhibition, actives largely listed as inhibitors | 270,000 compounds, 0.007% hits | AID 1868; further: potency means the concentration at half of the fitted maximal effect
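Human GALK (5 nM) with 35 uM ATP and 100 uM galactose in 20 mM HEPES pH 8.0, 5 mM MgCl2, 60 mM NaCl, 1 mM DTT, 0.01% BSA. After 1 h at room temperature, leftover ATP was read by Kinase-Glo Plus luminescence.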
Starred values were filed as active, the others as inactive; ? = inconclusive; . = not tested or not shown; ! = not confirmed by another sample; [ ] = another dose, or the depositor's remark. Unless noted, the call rests on the fitted dose curve; in most records, active means well fitted curve in the direction sought with a large enough effect; inconclusive means small, poorly fitted or top-dose-only effect, or another doubt; inactive means no such curve, though single readings can be large; an effect the other way counts as inactive or inconclusive. Unless noted, on the % scale 0 is the no-effect control and ±100 the full control effect.

SMILES | USP1-UAF1 inh | USP2a inh | Coupling enz | PI4K2A inh | Eya2 inh | GALK inh
CN(Cc1ccco1)c1ncnc2ccc(-c3cccc(NS(C)(=O)=O)c3)cc12 | . | . | -1 | . | . | .
O=[N+]([O-])c1ccc(Sc2cccc3cccnc23)c([N+](=O)[O-])c1 | -19% | 3% | -47* | -28 | 16% | -3%
CCC1=C2CC[C@H]3C(=O)N(CC)C(=O)[C@H]3[C@H]2[C@@]2(Cc3ccccc3)C(=NCC3CC3)OC(=O)N2C1=O | . | . | -1 | . | . | .
COc1cc2c(cc1OC)C1O[C@](CCCCN3C(=O)c4ccccc4C3=O)(C2)OC2=C1C(=O)CCC2 | . | 0%[7.66 µM] | 0 | . | 10%[15.4 µM] | .
C=CCN(CC=C)C(=S)Nc1ccc2nsnc2c1 | -13% | 1% | -54* | -1 | 4% | 0%
C=CC(C1=CC(=O)C(OC)=CC1=O)c1ccc(OC)cc1 (centres undefined) | . | . | -40* | . | . | .
CN(C)S(=O)(=O)c1cccc(NC(=S)Nc2cccc3cnccc23)c1 | ? | 1% | -53* | ? | 4% | -26%
CCN(CC)C(=O)c1sc2nc(-c3cccs3)cc(-c3ccc(Cl)cc3)c2c1N | 28µM* | ? | 4 | -5 | -8% | .
O=C(NNC(=O)c1ccc(NC(=O)c2ccccc2)cc1)c1ccc(F)cc1 | -26% | 0% | 0 | -16 | 8% | -2%
CC(=O)Nc1ccc(NC2=CC(=O)c3ccccc3C2=O)cc1 | -9% | 0% | -14 | -12 | 7% | 0%
C#CCCCO/N=C1/C[C@@H](O)[C@@H](O)[C@@H]2[C@@H]3C(=O)N(Cc4ccccc4)C(=O)[C@H]3CC[C@@H]12 | . | . | 0 | . | . | .
C=CCC1C=CC(Oc2ccc(F)cc2C)C(CO)O1 (centres undefined) | . | . | -1 | . | . | .
COc1ccc(C(=O)N(O)c2ccccc2)cc1 | . | . | 0 | . | . | .
CC(c1ccccc1)N1CCn2c(nc3cc(NC(=O)c4cccs4)ccc32)C1 (centres undefined) | -17% | 2% | -3 | 0 | -13% | 0%
CN(C)c1ncnc2c1NC1=C(S2)C(=NCCCC(=O)O)CC(C)(C)C1 | -6% | -5% | -28 | -4 | 16% | -1%
CC1(C)C=C2C(N(Cc3ccc4c(c3)OCO4)C(=N)N2C(=O)OCc2ccccc2)n2c(=O)n(-c3ccccc3)c(=O)n21 (centres undefined) | . | . | . | 0 | . | .
Cc1cc(C)c(S(=O)(=O)/N=C2\C=C(NS(=O)(=O)c3ccccc3)C(=O)c3ccccc32)c(C)c1 | ? | 1% | -20 | -17 | -9% | 5%
Cc1oc(/N=C/c2c(O)ccc3ccccc23)c(C#N)c1C | . | 1% | -30* | . | 15% | 7%
O=c1/c(=C\c2cc([N+](=O)[O-])cc([N+](=O)[O-])c2O)sc2nc3ccccc3n12 | ? | 0% | -32* | -5 | 6% | -24%
CCN(CC)c1nc(N)nc(NS(=O)(=O)c2ccc(Cl)cc2)n1 | -11% | -1% | -33* | 4 | 3% | 3%
CCC(=O)Oc1ccc(-c2cnc3ccccc3n2)cc1 | -7% | -1% | 2 | -65* | ? | 2%
O=c1oc2ccccc2c(Nc2ccccc2O)c1[N+](=O)[O-] | -9% | 3% | 0 | -3 | 3% | -2%
CC(=O)O[C@@H]1CCC[C@@]2(C(=O)N(Cc3ccccc3)c3ccc(-c4c(C)noc4C)cc32)[C@H]1NC(=O)CCc1ccccc1 | . | . | . | -4 | . | .
O=c1c2cc(Br)cc(Br)c2oc2nc3n(c(=O)c12)CCCS3 | . | 1% | 1 | . | -16% | 3%
Cc1ccc(S(=O)(=O)N(C)C)cc1NC(=S)Nc1cccc2ccccc12 | ? | -4% | -3 | -4 | -12% | 0%
SMILES | USP1-UAF1 inh | USP2a inh | Coupling enz | PI4K2A inh | Eya2 inh | GALK inh
CC(C)N(C(=O)N1CCC(c2nc(-c3ccncc3)no2)CC1)C(C)C | -21% | 1% | 8 | -72* | -14% | 1%
COc1ccc2nc(NNC(=O)c3cc(=O)c4ccccc4o3)sc2c1 | 28µM* | -2% | -3 | -4 | -2% | -1%
CN(C)CCCOc1ccc2c(c1)Sc1ccccc1CC2=O | -6% | -1% | -66* | 4 | 4% | -3%
O=C1c2cccnc2C(=O)N1CO | -16% | -1% | 0 | -1 | -12% | -4%
NC(Cc1ccc(O)c(O)c1)C(=O)O (centres undefined) | . | . | -30* | . | . | .
CC(=NCc1ccncc1)C1=C(O)c2ccccc2C1=O | . | 4% | 2 | . | 12% | -2%
O=C(N=Nc1c(O)[nH]c2ccccc12)c1cccs1 | -8% | 12% | -1 | -6 | -4% | -1%
COc1ccc(/C(C)=C/C(=O)O)c(OC)c1 | . | . | . | -1 | . | .
CCN(C(=S)Nc1cc(S(=O)(=O)N2CCOCC2)ccc1Cl)c1cccc2ccccc12 | -8% | -8% | -93* | 1 | -14% | 1%
O=c1c(/C=N/Nc2ccccc2)c(Sc2nnnn2-c2ccccc2)nc2ccccn12 | 3.2µM* | 2% | -2 | 3 | -1% | -1%
COc1ncnc2c1NC1=C(S2)C(=NCCC(=O)O)CC(C)(C)C1 | ? | 10% | -48* | -16 | 4% | -1%
Cn1c(/N=C/c2c(O)ccc3ccccc23)nc2ccccc21 | ? | -2% | -79* | -16 | 6% | 0%
S=C(NCCN1CCOCC1)N/N=C/c1cccs1 | -12% | 4% | 1 | 0 | 5% | -1%
COC(=O)CCC(=O)OC1(C)C(=O)C2=CN(CCCCO)C(c3ccc(OC)cc3)=CC2=C(Br)C1=O (centres undefined) | . | 2% | -47*! | . | 11% | .
CCOC(=O)/C(=C/c1ccc(N2CCC(c3ccccc3)=N2)cc1)C(C)=O | 4.5µM* | 6% | -1 | -3 | 18% | .
O=C(O)C(=O)Nc1cccc(-c2nn[nH]n2)c1 | . | . | . | -5 | . | .
Cc1ccc(NC2=C(N3CCOCC3)C(=O)c3ccccc3C2=O)cc1 | 40µM* | 3% | -50* | ? | -24% | -2%
Cc1[nH]c(=O)[nH]c(=O)c1/C=N/NC(=O)[C@H](CC(C)C)NC(=O)OC(C)(C)C | -21% | -2% | 5 | -2 | -6% | 1%
C#CC(C)(CC)OC(=O)c1ccccc1C(=O)O (centres undefined) | . | . | . | 2 | . | .
N#C/C(=C1/SC[C@@H](c2ccc(Cl)cc2Cl)S1)n1ccnc1 | . | . | . | -10 | . | .
CCOC(=O)C1CCN(c2ccc(Cl)nn2)CC1 | -20% | 0% | 2 | 3 | 10% | 0%
CCCN(C(=O)CCc1nc(-c2ccc(C)cc2)no1)c1ccc(OCC)cc1 | -19% | . | . | 0 | . | .
O=C1C2=CC[C@H]3C(=O)N(Cc4ccc5c(c4)OCO5)C(=O)[C@@H]3[C@@H]2[C@H](O)[C@@H]2O[C@H]12 | . | . | 3 | . | . | .
Cc1cc(C)cc(NC2=C(N)C(=O)c3ccccc3C2=O)c1 | ? | 1% | -11 | -50* | -6% | .
